The results in this text go back to PubChem BioAssay (EPA / NIEHS).

The source made the active and inactive calls. The calls were made as follows: active = hit-call score of the fitted dose curve at least 0.9, where 1 is the maximum; inactive = score below 0.9.

Read-out in experiment [1]: TIMP metallopeptidase inhibitor 2 (TIMP2), TIMP2 (gene 7077)
In words: BSK_KF3CT_TIMP2: BioMAP Diversity Plus: KF3CT Assay for TIMP metallopeptidase inhibitor 2 (TIMP2) Biomarker Activity (AID 2283071). The following applies: primary human keratinocytes with fibroblasts; actives raise or lower the signal. The procedure, abridged:
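Chemicals were dosed onto human skin primary co-cultures of keratinocytes and foreskin fibroblasts, and TIMP-2 was measured by ELISA after 24 hours. Activity in either direction was fitted relative to DMSO.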

Read-out in experiment [2]: Transforming growth factor beta 1 (TGFb1), TGFB1 (gene 7040)
Briefly: BSK_KF3CT_TGFb1: BioMAP Diversity Plus: KF3CT Assay for Transforming growth factor beta 1 (TGFb1) Biomarker Activity (AID 2283072). Particulars: primary human keratinocytes with fibroblasts; actives raise or lower the signal. The procedure, abridged:
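KF3CT co-culture (keratinocytes + fibroblasts), 24 h exposure → TGF-b1 ELISA → bidirectional fit, DMSO = baseline. Parallel SRB total-protein staining (0.1% SRB, 10% TCA fixation, 560 nm) for cytotoxicity.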

Read-out in experiment [3]: C-C motif chemokine 2 (Homo sapiens) (UniProt P13500)
In words: BSK_KF3CT_MCP1: BioMAP Diversity Plus: KF3CT Assay for Monocyte Chemoattractant Protein 1 (MCP1/CCL2) Biomarker Activity (AID 2283073). Particulars: primary human keratinocytes with fibroblasts; actives raise or lower the signal. The gist of the method:
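Human keratinocyte–foreskin fibroblast co-culture; MCP-1 measured by ELISA 24 h after dosing. Bidirectional fit vs DMSO; cytotoxicity tracked by SRB total protein in parallel cultures.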

Read-out in experiment [4]: Matrix Metallopeptidase 9 (MMP9), MMP9 (gene 4318)
Briefly: BSK_KF3CT_MMP9: BioMAP Diversity Plus: KF3CT Assay for Matrix Metallopeptidase 9 (MMP9) Biomarker Activity (AID 2283074).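 As to AC50: MMP9 protein level quantified by ELISA in the co-culture.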 The following applies: primary human keratinocytes with fibroblasts; actives raise or lower the signal. The gist of the method:
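Values come from bidirectional fitting relative to DMSO of MMP-9 levels, which were measured by ELISA. Measurements were taken 24 h after chemical dosing of a keratinocyte and foreskin fibroblast co-culture.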

Read-out in experiment [5]: urokinase plasminogen activator (uPA), PLAU (gene 5328)
In words: BSK_KF3CT_uPA: BioMAP Diversity Plus: KF3CT Assay for urokinase plasminogen activator (uPA) Biomarker Activity (AID 2283075). The following applies: primary human keratinocytes with fibroblasts; actives raise or lower the signal. The procedure, abridged: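 Values derive from bidirectional fitting against DMSO controls. Keratinocyte/foreskin fibroblast co-cultures received chemical; 24 h later uPA was detected by ELISA, with SRB total-protein staining in parallel wells for overt cytotoxicity.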

Read-out in experiment [6]: CD40, CD40 (gene 958)
In words: BSK_LPS_CD40: BioMAP Diversity Plus: LPS Assay for CD40 Biomarker Activity (AID 2283076). Particulars: primary human HUVEC with PBMC; actives raise or lower the signal. The procedure, abridged:
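HUVEC plus PBMC co-culture stimulated with LPS; CD40 quantified by ELISA 24 h after compound dosing. Fitting was bidirectional relative to DMSO. SRB staining of parallel cultures flagged overt cytotoxicity.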

Read-out in experiment [7]: E-selectin (Homo sapiens) (UniProt P16581)
Briefly: BSK_LPS_Eselectin: BioMAP Diversity Plus: LPS Assay for Eselectin Biomarker Activity (AID 2283077). The following applies: primary human HUVEC with PBMC; actives raise or lower the signal. The gist of the method: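 Human umbilical vein endothelial cells co-cultured with PBMC under LPS stimulation; cell-surface E-selectin measured by ELISA 24 h after dosing. Change in either direction versus DMSO, with SRB total-protein staining in parallel cultures for cytotoxicity.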

Read-out in experiment [8]: Interleukin-8 (IL8), CXCL8 (gene 3576)
In words: BSK_LPS_IL8: BioMAP Diversity Plus: LPS Assay for Interleukin-8 (IL8) Biomarker Activity (AID 2283078). The following applies: primary human HUVEC with PBMC; actives raise or lower the signal. The procedure, abridged:
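Human umbilical vein endothelial cells co-cultured with PBMC, LPS-stimulated, exposed to compound for 24 h. IL-8 quantified by ELISA; fitted in both directions against DMSO, with SRB total-protein staining of parallel cultures for cytotoxicity.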

Experiment [9] is described as follows: BSK_LPS_SRB: Viability Assessment in the BioMAP Diversity Plus: LPS Assay (AID 2283079).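 Also: total protein by sulforhodamine B absorbance as a cytotoxicity measure; measured one day after compound addition; fitted in both directions against DMSO so loss or gain of signal counts.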 Particulars: primary human HUVEC with PBMC. The procedure, abridged: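 Co-culture of human umbilical vein endothelial cells and PBMC, read 24 h after dosing. Total protein by 0.1% SRB staining after 10% TCA fixation, absorbance at 560 nm; bidirectional fit against DMSO.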

Read-out in experiment [10]: Interleukin-1 alpha (IL1a), IL1A (gene 3552)
Briefly: BSK_LPS_IL1a: BioMAP Diversity Plus: LPS Assay for Interleukin-1 alpha (IL1a) Biomarker Activity (AID 2283080). The following applies: primary human HUVEC with PBMC; actives raise or lower the signal. The gist of the method:
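Human umbilical vein endothelial cells co-cultured with PBMC and stimulated with LPS; IL-1a measured by ELISA 24 h after dosing. Bidirectional fitting against DMSO; cytotoxicity checked by SRB staining in parallel cultures.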

Experiment [11] is described as follows: BSK_LPS_PGE2: BioMAP Diversity Plus: LPS Assay for Prostaglandin E2 (PGE2) Biomarker Activity (AID 2283082). The following applies: primary human HUVEC with PBMC; actives raise or lower the signal. The gist of the method: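 Compounds were added to the LPS co-culture of endothelium and PBMC, and PGE2 was measured by ELISA after 24 h. Responses in either direction were fitted with DMSO as baseline.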

Read-out in experiment [12]: Macrophage colony-stimulating factor (MCSF), CSF1 (gene 1435)
Briefly: BSK_LPS_MCSF: BioMAP Diversity Plus: LPS Assay for Macrophage colony-stimulating factor (MCSF) Biomarker Activity (AID 2283083). Particulars: primary human HUVEC with PBMC; actives raise or lower the signal. The procedure, abridged:
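HUVEC–PBMC co-culture, M-CSF measured by ELISA 24 h after chemical dosing. Fitted in both directions relative to DMSO as negative control; overt cytotoxicity assessed by SRB total-protein staining in parallel cultures.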

Read-out in experiment [13]: Tissue Factor, F3 (gene 2152)
Briefly: BSK_LPS_TissueFactor: BioMAP Diversity Plus: LPS Assay for Tissue Factor Biomarker Activity (AID 2283084). The following applies: primary human HUVEC with PBMC; actives raise or lower the signal. The gist of the method:
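Human umbilical vein endothelial cells co-cultured with PBMC were dosed with compound. Cell-surface CD142 was measured by ELISA 24 h later. Activity was fitted bidirectionally against DMSO, with SRB total-protein staining in parallel cultures for cytotoxicity.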

Read-out in experiment [14]: Tumor necrosis factor (Homo sapiens) (UniProt P01375)
Briefly: BSK_LPS_TNFa: BioMAP Diversity Plus: LPS Assay for Tumour Necrosis Factor alpha (TNFa) Biomarker Activity (AID 2283085). Particulars: primary human HUVEC with PBMC; actives raise or lower the signal. The gist of the method: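 Cells (umbilical vein endothelium plus peripheral blood mononuclear cells) were dosed with chemical, incubated 24 h, then TNFa was quantified by ELISA; values derive from bidirectional fitting with DMSO as baseline.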

Read-out in a further experiment: CD38, CD38 (gene 952)
In words: BSK_SAg_CD38: BioMAP Diversity Plus: SAg Assay for CD38 Biomarker Activity (AID 2283087). The following applies: primary human HUVEC with PBMC; actives raise or lower the signal. The procedure, abridged:
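CD38 quantified by ELISA (fluorescence) in a superantigen-activated endothelial cell–PBMC co-culture at 24 h post-dose. Activity fitted in both directions relative to DMSO; parallel SRB and Alamar Blue cytotoxicity read-outs.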

Read-out in experiment [15]: CD40, CD40 (gene 958)
In words: BSK_SAg_CD40: BioMAP Diversity Plus: SAg Assay for CD40 Biomarker Activity (AID 2283088). Particulars: primary human HUVEC with PBMC; actives raise or lower the signal. The procedure, abridged: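 HUVEC plus PBMC co-culture, superantigen-activated, with CD40 read by ELISA 24 h after dosing. Curves fitted in both directions against DMSO. Overt cytotoxicity checked by parallel SRB total-protein staining.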

Read-out in another experiment: CD69, CD69 (gene 969)
Briefly: BSK_SAg_CD69: BioMAP Diversity Plus: SAg Assay for CD69 Biomarker Activity (AID 2283089).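 As to AC50: cell surface CD69 protein quantified by ELISA with fluorescence detection.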 Particulars: primary human HUVEC with PBMC; actives raise or lower the signal. The gist of the method: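 ELISA, fluorescence read-out: CD69 on human umbilical vein endothelial cell + PBMC co-culture, 24 h post-dosing. Gain or loss of signal fitted bidirectionally against DMSO baseline.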

Read-out in experiment [16]: Monocyte Chemoattractant Protein-1 (MCP1), CCL2 (gene 6347)
In words: BSK_SAg_MCP1: BioMAP Diversity Plus: SAg Assay for Monocyte Chemoattractant Protein-1 (MCP1) Biomarker Activity (AID 2283090). Particulars: primary human HUVEC with PBMC; actives raise or lower the signal. The gist of the method: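 Values derive from bidirectional fitting of ELISA-measured MCP1 against DMSO controls. Readings were taken 24 h after dosing human vascular endothelial cells co-cultured with peripheral blood mononuclear cells under superantigen stimulation.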

Read-out in experiment [17]: Vascular cell adhesion molecule 1 (VCAM1), VCAM1 (gene 7412)
In words: BSK_LPS_VCAM1: BioMAP Diversity Plus: LPS Assay for Vascular cell adhesion molecule 1 (VCAM1) Biomarker Activity (AID 2283086). Particulars: primary human HUVEC with PBMC; actives raise or lower the signal. The gist of the method:
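Cells are dosed in an LPS-stimulated endothelial/mononuclear co-culture and, after 24 h, VCAM-1 is quantified by ELISA. Activity in either direction is fitted relative to the DMSO negative control.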

Chain of Tumor necrosis factor (Homo sapiens) (P01375 whole entry, looked up): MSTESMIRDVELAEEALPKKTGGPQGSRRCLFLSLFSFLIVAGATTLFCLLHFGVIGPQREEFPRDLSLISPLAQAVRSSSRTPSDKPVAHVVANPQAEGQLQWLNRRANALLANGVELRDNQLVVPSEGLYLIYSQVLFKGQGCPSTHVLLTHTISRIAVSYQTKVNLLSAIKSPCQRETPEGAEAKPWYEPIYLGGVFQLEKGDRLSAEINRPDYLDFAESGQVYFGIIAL
Chain of E-selectin (Homo sapiens) (P16581 whole entry, looked up): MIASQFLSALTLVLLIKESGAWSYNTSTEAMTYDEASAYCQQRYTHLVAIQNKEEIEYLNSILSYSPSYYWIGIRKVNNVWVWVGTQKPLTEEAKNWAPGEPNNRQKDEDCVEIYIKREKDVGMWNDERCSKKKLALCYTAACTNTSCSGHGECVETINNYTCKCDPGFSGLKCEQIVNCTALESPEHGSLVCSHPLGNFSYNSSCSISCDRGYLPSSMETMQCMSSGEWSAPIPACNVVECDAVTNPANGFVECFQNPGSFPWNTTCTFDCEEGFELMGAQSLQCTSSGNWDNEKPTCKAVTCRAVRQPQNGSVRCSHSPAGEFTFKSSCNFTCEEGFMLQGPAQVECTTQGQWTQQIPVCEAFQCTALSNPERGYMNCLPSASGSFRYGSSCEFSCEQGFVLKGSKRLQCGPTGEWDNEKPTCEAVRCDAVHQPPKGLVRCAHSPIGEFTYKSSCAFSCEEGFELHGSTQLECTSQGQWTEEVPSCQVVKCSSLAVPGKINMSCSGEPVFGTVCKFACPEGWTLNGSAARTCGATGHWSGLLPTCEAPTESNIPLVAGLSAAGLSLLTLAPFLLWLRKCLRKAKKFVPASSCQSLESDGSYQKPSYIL

As to `CCOP(=S)(OCC)SCSCC`, the outcome in [1] is “inactive”; in experiment [2] it was “inactive”; in [3], “inactive”; in [4], “inactive”; in experiment [5] it was “inactive”; with CD40, CD40 (gene 958) [6] it was “inactive”. The result in experiment [7], in [8], in experiment [9], in experiment [10], in experiment [11] and in experiment [12] was inactive. The outcome was “inactive” in experiment [13]; “inactive” in experiment [14]; “inactive” in the experiment with CD38, CD38 (gene 952); “inactive” with CD40, CD40 (gene 958) [15]; “inactive” in the experiment with CD69, CD69 (gene 969); “inactive” in experiment [16].
Turning to `CCOP(=S)(OCC)SCSc1ccc(Cl)cc1`, the AC50 was 0.533 µM (active) in experiment [1]; 0.0592 µM (active) in [2]; 0.324 µM (active) in experiment [4]; 0.0705 µM (active) in [5]; 20 µM (active) with CD40, CD40 (gene 958) [6]; 5.31 µM (active) in experiment [10]. Further, the AC50 is 18.7 µM (active) in experiment [12]; 13.2 µM (active) in [17]; 20 µM (active) with CD38, CD38 (gene 952); 9.34 µM (active) with CD40, CD40 (gene 958) [15]; 20 µM (active) with CD69, CD69 (gene 969). The result in experiment [3], in [7], in experiment [8], in [9], in experiment [11] and in experiment [13] was inactive. Also, the outcome in experiment [14] was inactive.
As to `O=C(O)C1C(C(=O)O)C2(Cl)C(Cl)=C(Cl)C1(Cl)C2(Cl)Cl` (configuration not stated), the outcome in experiment [1] was “inactive”; in [2], “inactive”; in experiment [3] it was “inactive”; in [4] it was “inactive”; in [5], “inactive”; with CD40, CD40 (gene 958) [6], “inactive”. In addition, the result in experiment [7], in experiment [8], in [9], in experiment [10], in experiment [11] and in [13] was inactive. Further, the outcome in [14] was “inactive”; in the experiment with CD38, CD38 (gene 952) it was “inactive”; in the experiment with CD40, CD40 (gene 958) [15], “inactive”; in the experiment with CD69, CD69 (gene 969), “inactive”.

Usually AC50 stands for the concentration giving half of the maximal activity seen.
